Over roughly 33,000 sequences, “E-score (-0.5 to 0.5)” has its median near -0.015; the highest 2% begin near 0.3. This excerpt belongs to a sample that is enriched for the highest values.
Target: T1, Abf1 (UniProt P14164)
T1 sequence: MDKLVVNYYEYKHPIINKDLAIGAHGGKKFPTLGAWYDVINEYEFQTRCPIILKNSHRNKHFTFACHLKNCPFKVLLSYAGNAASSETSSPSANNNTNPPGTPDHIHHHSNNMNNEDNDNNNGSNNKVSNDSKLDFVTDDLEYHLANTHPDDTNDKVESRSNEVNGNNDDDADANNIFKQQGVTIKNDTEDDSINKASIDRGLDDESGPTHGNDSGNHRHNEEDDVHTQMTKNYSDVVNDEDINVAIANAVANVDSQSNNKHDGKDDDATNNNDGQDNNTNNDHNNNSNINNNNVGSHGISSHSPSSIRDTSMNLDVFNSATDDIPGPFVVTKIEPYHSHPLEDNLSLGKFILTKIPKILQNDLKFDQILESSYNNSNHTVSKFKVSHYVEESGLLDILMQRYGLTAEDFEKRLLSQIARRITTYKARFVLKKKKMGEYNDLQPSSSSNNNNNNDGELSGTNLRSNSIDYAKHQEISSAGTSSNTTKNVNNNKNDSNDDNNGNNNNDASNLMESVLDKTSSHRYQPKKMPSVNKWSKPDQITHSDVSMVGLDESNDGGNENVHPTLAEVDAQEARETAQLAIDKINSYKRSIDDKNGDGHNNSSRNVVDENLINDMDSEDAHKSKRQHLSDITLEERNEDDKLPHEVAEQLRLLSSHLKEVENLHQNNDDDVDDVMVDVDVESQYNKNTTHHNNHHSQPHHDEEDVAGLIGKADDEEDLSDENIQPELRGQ
Experiment: PBM E-score (8-mer binding enrichment) (E-score (-0.5 to 0.5)); higher = stronger / more preferred TF binding
Settings: protein concentration: 200 nM; construct: GST-full length
Summary of the method: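 E-scores (a modified Wilcoxon-Mann-Whitney statistic) were assigned by the Universal PBM Analysis Suite to every ungapped eight-base word pooled with its reverse complement. The input came from universal all-10-mer Agilent arrays made double-stranded by primer extension and probed with GST-tagged yeast transcription factors at about 100-200 nM. Fluorescent anti-GST detected bound protein, and masliner normalised the scans.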

Sequence | PBM E-score
CGACGTGA | 0.297
AAAATGAC | 0.297
CGGTATCA | 0.204
TCGTAAGA | 0.154
CTGCTGGC | -0.25
ATGGAGAA | -0.0924
GGACGATA | 0.268
AACGGTGA | 0.135
CATACGGC | 0.346
GTACGGTA | 0.197
ATCCCCGC | -0.211
CCCGTGCG | 0.054
ATATAATA | 0.0977
AAGGTTTC | -0.0855
AGCTACAA | -0.101
ACGTGACG | 0.201
ATCGTGCA | 0.282
GCTGGGTA | -0.0116
TAAGACTA | -0.0858
ATCATACG | 0.315
ATCACGAA | 0.256
ACTGATAT | 0.108
GTAATAAC | 0.124
AAATACGT | 0.039
AGTTGAGG | -0.116

Sequence | PBM E-score
TCTCTCCA | -0.031
AAGATATG | 0.283
CCCGCTCG | -0.0943
AGATGGGG | -0.284
CAGTGATG | 0.255
CTACGAAC | 0.275
AGTTTATA | 0.0788
CCGTAGAC | 0.0491
CATCCTCC | -0.127
AGACCTAA | -0.206
CGTGATCC | -0.0112
GAGGTCGC | 0.0116
ACGTATGG | 0.136
AGTTAACT | -0.0757
GCGGAAAC | -0.206
CAATCGTG | 0.122
TTACGGAA | 0.124
ACCCTTCA | -0.0788
ACGATGGG | -0.08
AATGAGAT | 0.148
TACAGGCA | 0.119
ATGCAGCG | -0.174
TAGCCGGA | -0.117
AGATTTAG | 0.0517
AATGATAA | 0.408

Sequence | PBM E-score
AAATGGGT | -0.0572
CTCACCAG | -0.101
AAGTGATC | 0.41
GCCATTAA | 0.0468
CGACACGC | 0.0501
TCTCATCA | 0.145
AGTGATCC | 0.189
CTGTACGC | -0.106
ACGCCGTC | 0.282
GACTGTGC | 0.0177
TCGAAAAA | 0.157
GGGTGATA | 0.38
GGCGTCAA | -0.206
ATGTGAAG | 0.164
TCTGATCA | 0.155
AGATAATA | 0.107
TTACGAAA | 0.279
AATGAAAT | 0.166
CCGTGACA | 0.363
ATCGTACG | 0.394
CCCGAGCC | -0.299
CTAAGCGC | -0.121
AAGTGATG | 0.314
CTTGTCAA | 0.0838
AGGTGATG | 0.163

Sequence | PBM E-score
GAGCAAGC | -0.0234
GCTGACAC | 0.0512
GGCAAAAC | -0.0611
AATGATGT | 0.325
CGACGAGA | 0.13
CTTCGTAA | 0.161
CGTACAGA | 0.308
TAATATTA | 0.361
GGATGAAA | 0.128
ATAGTGAT | 0.436
AGTGATGG | 0.056
TACGAAAA | 0.297
GGCTCGAC | -0.0785
AATGCCTA | -0.212
GATCTTGC | 0.0639
CGTCACTA | 0.374
ATCGTCGA | 0.289
ACGTGACT | 0.174
AAGATATA | 0.162
AGAGTGAG | 0.0964
GACGATGC | 0.231
ACGACAAG | 0.215
AAGTGGCT | -0.149
TCAAACAA | -0.127
GCCTACGA | 0.239

Sequence | PBM E-score
AACGACGC | 0.0599
GCGTACGC | -0.158
TACACTAA | 0.114
ATGCACGA | 0.362
CACTTTTC | 0.192
AGCCGGTA | -0.013
CTATGGGA | -0.0561
CGGTACGA | 0.291
GACGATTA | 0.31
AGCCGTCC | 0.0251
CAGTCGAG | -0.177
AGTTCGTC | 0.164
CCCGTACA | 0.263
CCGAACCA | -0.231
GCGATAAA | 0.241
AAAGGGAA | -0.0729
GCGATATA | 0.368
ACGAATGA | 0.304
CACAGTTA | 0.164
AGACCATC | -0.195
CGCATCAC | 0.263
CACGGCTA | 0.307
AAACGAAA | 0.159
CGTACACC | -0.0081
ATGGGTTC | -0.0947

Sequence | PBM E-score
GATCCTGC | 0.0793
GAATGACA | 0.311
GGTGATTA | 0.242
GCGTGATA | 0.353
ATCATCGG | 0.116
ACACGGCA | 0.294
AAAAGATA | 0.182
TCACGACA | 0.257
AGACGGCC | -0.0278
TCTTATCA | 0.316
CCCCAGGA | -0.301
CAGAGTTC | -0.228
ATTATCAC | 0.434
AATTTATC | 0.314
GCCGTTCA | 0.156
CTCGTTTC | 0.129
AATAACGA | 0.325
GCGAGGAA | -0.0784
CCTCCGCC | -0.059
ATCGTCGC | 0.362
CCGTGACC | 0.157
CTGGGCAA | -0.172
AAGTGAAT | 0.16
ACAGTTGA | -0.00384
GGACGAAC | 0.323

Sequence | PBM E-score
TGATGACA | 0.376
GAATCGTC | 0.239
CAGCTTAA | -0.00327
GGGCTCTA | -0.22
ATCATTAC | 0.262
CAGCTTCG | 0.0552
CGATGGCG | -0.0766
AGATCAAG | 0.112
GATAGAAC | 0.0502
AAGACGAG | -0.0454
TCGGACGA | 0.325
CGATATCC | 0.17
GCAGGGAC | -0.131
ACGGAGGG | 0.0212
AGATCACT | 0.437
CCGTAAGC | 0.0521
GCTTTTTA | 0.0686
ATCACTAC | 0.375
ACGAGCAT | 0.00886
AAAGTGAT | 0.397
ACTCGTGA | 0.162
ACGGGTGA | 0.32
CGACGATC | 0.298
AGAGTGGC | -0.251
GCCGAAAC | -0.0478

Sequence | PBM E-score
ATTGCACA | 0.0349
CCTGGAAC | -0.0203
CGAGACTC | 0.0667
CATACGAC | 0.333
CGCGTACG | 0.271
ATCGTCGG | 0.218
GGATATTA | 0.088
ACTTAGGC | -0.111
GACGGCAA | 0.246
GACGTGCA | 0.358
AGACCCCG | -0.0859
TCCGACGA | 0.392
GACGCCTC | -0.0456
CAAATGAC | 0.144
AGATGCCC | -0.144
ACGAAAAA | 0.216
TTCATCAA | 0.041
GCCATCAC | -0.121
AGGTAGAC | -0.249
ACGATCGT | 0.319
AACAAATT | 0.201
TAATATGA | 0.261
ATACGACG | 0.341
ATCATCAC | 0.393
CGTCGTTA | 0.257

Sequence | PBM E-score
GACGAAGA | 0.253
CGTATATC | 0.255
ATCACGGC | 0.35
GAGCGATA | 0.223
GTCGTTTA | 0.298
ATTATGCG | 0.303
CGGCGCCC | -0.143
ACCACTCG | 0.187
GTTCCGGA | -0.0188
GATCACAC | 0.118
GTATGTCA | 0.394
TACGATCA | 0.208
ATGTGATG | 0.0498
AATGACAG | 0.16
CCAGGGGC | -0.331
ACGACATC | 0.303
ACGCACGT | 0.105
GAATGGAC | 0.0322
GGTGATGA | 0.34

From the supplement of paper PMC3334620
